Only some compounds are listed: those with a hit (about 1.8% of all), similar ones and a draw of the others.
ugtP null kill = growth inhibition of ugtP-null S. aureus, primary screen, RN4220 ugtP deletion, OD600; 16 h; growth inhibition, % (test concentration not listed); AID 1259309, 2017; 330,000 tested, 0.54% active; in the data active = growth inhibition above about 68%
DUSP3 inh = VHR1 phosphatase inhibitors, primary screen, biochemical, absorbance, uHTS | inhibition, % at 13.3 µM | recombinant VHR phosphatase, pNPP absorbance | 290,000 tested, 0.52% active | Dual specificity protein phosphatase 3 (Homo sapiens), P51452; in the data active = inhibition above about 50%
Target sequence (P51452 whole entry, looked up): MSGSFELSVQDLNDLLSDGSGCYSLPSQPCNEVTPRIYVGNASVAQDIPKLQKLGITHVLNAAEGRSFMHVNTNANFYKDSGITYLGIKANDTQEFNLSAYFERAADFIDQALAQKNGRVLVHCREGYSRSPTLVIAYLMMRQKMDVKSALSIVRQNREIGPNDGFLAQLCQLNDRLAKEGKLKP
SSB-PriA inh = inhibitors of Klebsiella pneumoniae PriA binding to SSB C-terminal tail, primary screen, biochemical, AlphaScreen. PriA–SSB C-terminal tail interaction (Klebsiella pneumoniae). AlphaScreen SSBct-PriA binding, biotinylated peptide. inhibition, % at 33 µM. 430,000 tested, 0.6% active; in the data active = inhibition mostly above about 37%, no sharp cut-off; inactive = mostly below about 20%
PfHsp40 rescue = rescue of yeast from PfHsp40 toxicity, primary screen, S. cerevisiae, ATP luminescence. S. cerevisiae expressing PfHsp40, growth rescue. growth rescue, % at 12.5 µM. AID 504582, 2011. 340,000 tested, 0.68% active; in the data active = growth rescue above about 28%, passing the limit was not always enough; inconclusive = no clear call, values can overlap the other calls;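 also: yeast W303a lacking pdr1 and pdr3 grown in galactose medium; growth measured after three days at 30 °C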
Sa RN4220 lethal = growth inhibition of S. aureus RN4220, primary screen, OD600. 330,000 tested, 0.33% active. AID 1259311, 2017. 16 h. inhibition, % (no concentration beside the values); in the data active = inhibition above about 85%
Mtb hypoxia inh = PubChem AID 1159583; 300,000 tested, 0.1% active; fluorescence inhibition, % (test concentration not listed); M. tuberculosis hypoxia-regulated fluorescent reporter, fluorescence; in the data active = fluorescence inhibition mostly above about 23%, no sharp cut-off; inactive = mostly below about 17%
Hits are given with their value; n = inactive; u = inconclusive; x = not tested or not shown; ! = not confirmed by another sample.

SMILES | ugtP null kill | DUSP3 inh | SSB-PriA inh | PfHsp40 rescue | Sa RN4220 lethal | Mtb hypoxia inh
Cc1ccccc1-c1noc(CC2CCCN(C(=O)C3CCN(S(C)(=O)=O)CC3)C2)n1 (configuration not stated) | x | x | n | x | x | x
C=CC(=O)Nc1cccc(Oc2ccnc3[nH]ccc23)c1 | x | x | n | n | x | x
COc1cc(C(=O)Nc2nnc(-c3cc(C)nn3C)o2)cc(OC)c1OC | x | x | n | x | x | x
COC(=O)c1ccc2c(=O)n(CC(=O)NC(C)c3ccccc3)c(=S)[nH]c2c1 (configuration not stated) | x | x | n | x | x | x
Clc1ccc2c(c1)c1cc(Cl)ccc1n2CN1CCOCC1 | 84.0 | n | n | 367.4 | n | n
O=CC1=C(c2ccccc2)Oc2ccccc2O1 | n | n | n | 495 | n | n
CCOc1ccc(NC(=S)Nc2cc(-c3ccccc3)[nH]n2)cc1 | n | n | n | 106 | n | n
O=C1c2ccccc2-c2onc3c(N4CCOCC4)cc(N4CCOCC4)c1c23 | x | x | n | x | x | x
COc1ccccc1NC(=S)NNC(=O)c1ccncc1 | n | n | n | n | n | n
CCCN1CCCc2cc(CCNS(=O)(=O)c3ccc(NC(C)=O)cc3C)ccc21 | x | x | 70 | x | x | x
Cc1cccc(NC(=O)c2ccccc2O)c1C | n | n | n | 57 | n | n
COc1ccc(Br)c(C(=O)N2CCCC(c3nnc(-c4ccsc4)o3)C2)c1 (configuration not stated) | x | x | n | x | x | x
CCCc1nc2c(=O)n(C)c(=O)nc-2n(C)n1 | n | x | n | 125 | n | n
CCOc1ccc(N(CC(=O)NCCc2ccccc2)C(=O)CCC(=O)Nc2cc(C)ccn2)cc1 | n | n | 104.3 | n | n | n
Cc1ccn2c(NC3CCCC3)c(-c3ccncc3)nc2c1 | n | n | n | n | n | n
O=c1c2cc(F)ccc2sn1-c1ccccc1 | n | x | n | u | n | n
COc1nccnc1NS(=O)(=O)c1ccc(NC(=S)NC(=O)c2ccccc2)cc1 | n | 51.9 | n | n | n | n
CCN(CC)c1ccc(C(=O)NN=C(C)c2cccnc2)cc1 | n | x | n | x | n | n
CC1(C)CC(NC(=O)C23CCC(C)(C(=O)C2Br)C3(C)C)CC(C)(C)N1 (configuration not stated) | x | x | n | x | x | x
CCS(=O)(=O)C(Br)(Br)S(=O)(=O)CC | x | x | n | x | x | x
Cc1ccc(-c2csc(N(CC3CCCO3)C(=O)c3ccco3)n2)cc1 (configuration not stated) | n | n | n | n | n | n
Cc1ccc(C)c(N2CCN(c3nc4ccccc4c(=O)n3Cc3ccccc3)CC2)c1 | n | n | 104 | n | n | n
Cc1cc(C(=O)NCC(O)(c2ccco2)C2CC2)c(C)o1 (configuration not stated) | x | x | n | x | x | x
CSc1ccc([C@@H](O)CNC(=O)c2cccc(C#N)c2)cc1 | x | x | n | x | x | x
O=C(OCN1C(=O)c2ccccc2C1=O)c1ccc(Br)o1 | x | x | n | x | x | x
SMILES | ugtP null kill | DUSP3 inh | SSB-PriA inh | PfHsp40 rescue | Sa RN4220 lethal | Mtb hypoxia inh
O=C(CCc1c[nH]c2ccccc12)NCC1COc2ccccc2O1 (configuration not stated) | n | n | n | n | n | n
N#C/C(=C\c1ccco1)C(=O)NCc1ccccc1 | n | n | n | n | n | n
CCN1CCN(c2cc(N3CCN(C(=O)c4ccco4)CC3)c3c4c(onc24)-c2ccccc2C3=O)CC1 | x | n | 76 | n | x | x
COc1ccc(CC(=O)Nc2ccc(OC)nc2)cc1 | n | n | n | n | n | n
C=CC(=O)Nc1cccc(Oc2ccnc(Nc3ccc(N4CCN(C)CC4)cc3)n2)c1 | x | x | 61 | n | x | x
CC(C)(C)C(=O)NCCN1CCN(c2ccccc2F)CC1 | x | x | n | x | x | x
Cc1c(CNC(=O)Cn2nnc3ccccc32)sc2nc(-c3ccc(F)cc3)cn12 | x | x | n | x | x | x
COc1ccc([N+](=O)[O-])cc1NC(=S)NC(C)=O | n | n | n | n | n | n
O=C(Nc1ccc(Cl)cc1)N1CCSC1=NCc1ccccc1 | n | n | n | n | n | n
CCN(CC)CC#CCNC(=O)c1ccccc1Oc1ccccc1 | x | x | n | x | x | x
CCCCCCC(N)CC(=O)O (configuration not stated) | n | n | n | n | n | n
O=C(COc1ccccc1)N=C1SC2CS(=O)(=O)CC2N1c1ccc(F)cc1 (configuration not stated) | n | 54 | n | n | n | n
O=c1c(Cl)c(Cl)cnn1Cc1nnc(-c2ccc(Cl)cc2)o1 | n | n | n | 236 | n | n
COc1ccc(-c2nnc3ccc(OCCNC(=O)c4cccc(Cl)c4)nn23)cc1 | x | x | n | x | x | x
CC(=O)Nc1ccc(C2=NN(C)C(=NCc3ccccc3)SC2)cc1 | n | 51 | n | n | n | n
Cc1cccc(-n2ncc3c(N(C)Cc4ccccc4)ncnc32)c1 | n | n | 104 | n | n | n
N#Cc1ccc(COC(=O)c2cccnc2Cl)cc1 | n | 59 | n | n | n | n
O=C(NCC1CCCN1c1ccccc1)c1c[nH]c2ccccc12 (configuration not stated) | x | x | 53 | x | x | x
CC(=O)c1ccc(C(=O)N(CCn2cccn2)c2nc3c(C)cc(C)cc3s2)cc1 | x | x | n | x | x | x
Cc1cc(N)n(-c2nc(-c3ccccc3)cc(=O)[nH]2)n1 | x | x | 53.0! | x | x | x
Cc1ccc(C)c(N2CCN(C(=O)c3ccc(Cn4c(=O)[nH]c5ccccc5c4=O)cc3)CC2)c1 | n | 51 | n | n | n | n
CCN(CC)CCN(C(=O)c1ccc(OC)c(OC)c1)c1nc2ccc(F)cc2s1 | x | x | n | x | x | x
COC(=O)[C@@H]1C[C@H]2CC[C@H](O)C[C@H]2N1Cc1ccc(C(C)(C)C)cc1 | x | n | 101 | n | x | x
O=C1C(=C(c2ccccc2)c2ccccc2)Nc2ccccc21 | n | n | 42 | 78 | n | n

Source: PubChem BioAssay
